# Data from PubChem BioAssay (EPA / NIEHS).
# Calls of active or inactive are those of the source. How the source made its calls: active means hit-call score of the fitted dose curve at least 0.9, where 1 is the maximum; inactive means score below 0.9.
# Columns and labels:
# [1] = ATG_CRE_CIS: Attagene CIS-FACTORIAL HepG2 Assay for human cAMP Responsive Element (CRE) binding protein 3 (AID 2282926); settings: HepG2 CRE cis-reporter, Attagene multiplexed mRNA; actives raise or lower the signal
# Outline: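 Endogenous CRE-binding activity in HepG2 is reported through a cis-regulated transfected reporter. Following a day of exposure, mRNA levels are determined by reverse transcription PCR and fluorescent fragment analysis; fits run in both directions versus DMSO.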
# [2] = biological target: CCAAT/enhancer-binding protein beta (Homo sapiens) (UniProt P17676); test: ATG_C_EBP_CIS: Attagene CIS-FACTORIAL HepG2 Assay for human CCAAT/Enhancer Binding Protein (C/EBP) beta (AID 2282927); settings: HepG2 Attagene cis-factorial transcription factor reporter; actives raise or lower the signal
# CCAAT/enhancer-binding protein beta (Homo sapiens), sequence (P17676 whole entry, looked up): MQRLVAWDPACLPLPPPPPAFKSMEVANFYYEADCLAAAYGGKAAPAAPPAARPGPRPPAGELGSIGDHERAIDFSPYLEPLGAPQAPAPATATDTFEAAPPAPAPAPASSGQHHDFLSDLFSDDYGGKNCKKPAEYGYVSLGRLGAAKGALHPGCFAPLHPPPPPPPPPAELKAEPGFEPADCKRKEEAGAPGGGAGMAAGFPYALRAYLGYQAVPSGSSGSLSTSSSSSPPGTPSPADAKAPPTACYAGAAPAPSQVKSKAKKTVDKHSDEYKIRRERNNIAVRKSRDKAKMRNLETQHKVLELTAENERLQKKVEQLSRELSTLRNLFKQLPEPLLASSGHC
# Outline: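 Transiently transfected HepG2 (MRTU library, endogenous TF-driven promoters); 24 h dosing; total RNA → oligo(dT) RT → PCR → 6-FAM primer extension → HpaI digest → CE; fit bidirectionally vs DMSO.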
# [3] = ATG_CMV_CIS: Attagene CIS-FACTORIAL HepG2 Assay for human CMV (Internal Marker) (AID 2282928); settings: HepG2 CMV promoter reporter, transcription factor profiling; actives raise or lower the signal;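 further: endpoint acts as a background internal control marker rather than a target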
# Outline: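 After transient transfection of HepG2 with reporter transcription units driven by cis-regulatory promoters, cells receive test chemical for 24 h. Labeled reporter amplicons, digested with HpaI, are sized and quantified by capillary electrophoresis against DMSO.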
# [4] = ATG_DR4_LXR_CIS: Attagene CIS-FACTORIAL HepG2 Assay for human Liver X Receptor (LXR), DR4 submotif (AID 2282929); settings: HepG2 Attagene DR4 cis-reporter, mRNA transcription; actives raise or lower the signal
# Outline: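 Measures endogenous transcription factor activity via a DR4-driven reporter transcript in human HepG2 cells. Compounds incubated 24 h; mRNA quantified by RT-PCR and capillary electrophoresis, analysed as gain or loss of signal versus DMSO.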
# [5] = biological target: Aryl hydrocarbon receptor (Homo sapiens) (UniProt P35869); test: ATG_Ahr_CIS: Attagene CIS-FACTORIAL HepG2 Assay for human Aryl Hydrocarbon Receptor (Ahr) (AID 2282930); settings: HepG2 AhR cis-factorial reporter transcription; actives raise or lower the signal
# Aryl hydrocarbon receptor (Homo sapiens), sequence (P35869 whole entry, looked up): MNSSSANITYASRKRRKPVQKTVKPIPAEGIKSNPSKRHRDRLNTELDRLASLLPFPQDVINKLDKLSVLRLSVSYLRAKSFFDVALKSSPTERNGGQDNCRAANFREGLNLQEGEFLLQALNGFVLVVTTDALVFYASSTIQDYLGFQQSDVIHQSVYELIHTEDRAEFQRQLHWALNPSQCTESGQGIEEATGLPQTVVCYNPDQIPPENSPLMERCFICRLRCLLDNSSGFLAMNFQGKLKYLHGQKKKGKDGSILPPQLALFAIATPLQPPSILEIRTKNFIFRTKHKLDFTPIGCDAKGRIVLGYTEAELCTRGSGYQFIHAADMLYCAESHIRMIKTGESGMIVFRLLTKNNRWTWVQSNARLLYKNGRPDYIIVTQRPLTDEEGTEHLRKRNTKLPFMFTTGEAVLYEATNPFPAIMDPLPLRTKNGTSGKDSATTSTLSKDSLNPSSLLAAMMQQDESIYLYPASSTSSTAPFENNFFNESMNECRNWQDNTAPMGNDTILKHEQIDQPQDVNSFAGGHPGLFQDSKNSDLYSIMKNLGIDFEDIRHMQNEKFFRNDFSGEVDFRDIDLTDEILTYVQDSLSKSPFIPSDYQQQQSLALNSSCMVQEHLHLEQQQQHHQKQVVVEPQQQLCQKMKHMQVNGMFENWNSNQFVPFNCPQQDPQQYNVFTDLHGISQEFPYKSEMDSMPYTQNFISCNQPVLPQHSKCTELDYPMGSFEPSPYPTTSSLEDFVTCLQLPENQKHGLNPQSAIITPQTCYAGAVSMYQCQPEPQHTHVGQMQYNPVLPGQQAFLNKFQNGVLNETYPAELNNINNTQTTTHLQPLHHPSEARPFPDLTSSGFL
# Outline: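 Read-out: reporter mRNA quantified by RT-PCR with fluorescent primer extension and capillary electrophoresis. Human HepG2 liver cells carried transfected cis-promoter reporter units and were exposed to chemical for 24 h; gain or loss fitted relative to DMSO.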
# [6] = ATG_AP_1_CIS: Attagene CIS-FACTORIAL HepG2 Assay for human Activator Protein 1 (AP-1) (AID 2282931); settings: HepG2 Attagene cis-factorial AP-1 reporter mRNA; actives raise or lower the signal
# Outline: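 Bidirectional concentration-response fitting against DMSO controls. Underlying signal: reporter mRNA from cis-promoter constructs in transiently transfected HepG2, measured after 24 h by RT-PCR and capillary electrophoresis.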
# [7] = ATG_AP_2_CIS: Attagene CIS-FACTORIAL HepG2 Assay for human Activator Protein 2 (AP-2) (AID 2282932); settings: HepG2 AP-2 cis-reporter, Attagene transcription factor profiling; actives raise or lower the signal
# Outline: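 HepG2 cells transiently transfected with cis-element reporter units and exposed for 24 h. Reporter mRNA measured by RT-PCR, FAM labelling, HpaI digestion and capillary electrophoresis. Changes in either direction fitted relative to DMSO.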
# [8] = ATG_BRE_CIS: Attagene CIS-FACTORIAL HepG2 Assay for human Bone Morphogenetic Protein (BMP) Response Element (BRE) (AID 2282933); settings: HepG2 BMP response element reporter, Attagene transcription factor profiling; actives raise or lower the signal
# Outline: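 A HepG2 multiplex reporter system measured inducible reporter mRNA 24 h post-dosing. Detection: RT-PCR, 6-FAM primer extension, HpaI digestion, capillary electrophoresis. Activity fitted bidirectionally relative to DMSO.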
# [9] = biological target: Transcription factor E2F1 (Homo sapiens) (UniProt Q01094); test: ATG_E2F_CIS: Attagene CIS-FACTORIAL HepG2 Assay for human E2F Transcription Factor 1 (AID 2282935); settings: HepG2 Attagene cis-reporter, E2F reporter RNA transcripts; actives raise or lower the signal
# Transcription factor E2F1 (Homo sapiens), sequence (Q01094 whole entry, looked up): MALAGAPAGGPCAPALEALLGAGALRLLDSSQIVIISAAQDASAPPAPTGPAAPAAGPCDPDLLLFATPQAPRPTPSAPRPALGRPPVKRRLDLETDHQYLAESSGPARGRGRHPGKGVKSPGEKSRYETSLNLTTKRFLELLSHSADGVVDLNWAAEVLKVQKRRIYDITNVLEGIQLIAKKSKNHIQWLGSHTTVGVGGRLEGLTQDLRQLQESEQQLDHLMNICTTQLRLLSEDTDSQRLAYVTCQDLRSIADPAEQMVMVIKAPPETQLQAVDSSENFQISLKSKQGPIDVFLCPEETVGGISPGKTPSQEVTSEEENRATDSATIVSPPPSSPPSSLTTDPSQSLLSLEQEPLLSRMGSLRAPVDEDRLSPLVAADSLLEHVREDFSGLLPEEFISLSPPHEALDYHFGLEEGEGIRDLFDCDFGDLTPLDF
# Outline: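 Endogenous E2F1 activity read through cis-promoter reporter units transfected into HepG2. After 24 h compound treatment, reporter mRNA measured by RT-PCR, HpaI digestion and capillary electrophoresis. Bidirectional fit versus DMSO.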
# [10] = ATG_E_Box_CIS: Attagene CIS-FACTORIAL HepG2 Assay for human Enhancer Box (E-box) (AID 2282936); settings: HepG2 E-box cis-reporter transcription, actives raise or lower the signal
# Outline: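 HepG2 cells transiently transfected with multiplexed cis-element reporter units, dosed 24 h; reporter mRNA quantified by RT-PCR, 6-FAM labelling, HpaI digestion and capillary electrophoresis. E-box (USF1) signal fitted bidirectionally vs DMSO.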
# [11] = ATG_M_61_CIS: Attagene CIS-FACTORIAL HepG2 Assay for M61 Transcription Factor (Internal Marker) (AID 2282937); settings: HepG2 Attagene CIS-FACTORIAL M61 internal marker reporter; actives raise or lower the signal
# Outline: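 Fluorescence from labelled cDNA fragments, separated by capillary electrophoresis, quantifies reporter induction. HepG2 cells bearing transiently transfected cis-promoter MRTUs were incubated with test chemical for 24 h; DMSO defined baseline for gain/loss fitting.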
# [12] = ATG_EGR_CIS: Attagene CIS-FACTORIAL HepG2 Assay for human Early Growth Response 1 (EGR1) (AID 2282938); settings: HepG2 Attagene CIS-FACTORIAL EGR reporter mRNA; actives raise or lower the signal
# Outline: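 Cell-based multiplex transcription assay: HepG2 carrying transfected cis-element reporter units, 24 h chemical treatment. Fluorescence from capillary electrophoresis of RT-PCR products gives mRNA levels; fitting is bidirectional relative to DMSO.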
# [13] = ATG_M_19_CIS: Attagene CIS-FACTORIAL HepG2 Assay for M19 Transcription Factor (Internal Marker) (AID 2282939); settings: HepG2 Attagene CIS-FACTORIAL M19 internal marker reporter; actives raise or lower the signal
# Outline: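 Chemical-treated HepG2 (24 h) with MRTU constructs; reporter transcripts detected by fluorescent RT-PCR fragment analysis on capillary electrophoresis. Internal background marker, DMSO as baseline.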
# [14] = ATG_Ets_CIS: Attagene CIS-FACTORIAL HepG2 Assay for human Erythroblast Transformation Specific (ETS) (AID 2282941); settings: HepG2 ETS cis-reporter transcription, actives raise or lower the signal
# Outline: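 Human HepG2 hepatoma cells were transiently transfected with promoter-driven reporter constructs and treated for 24 hours. Reporter transcripts were quantified by RT-PCR with fluorescent primer extension; bidirectional curve fitting used DMSO as reference.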
# [15] = biological target: Hepatocyte nuclear factor 3-beta (Homo sapiens) (UniProt Q9Y261); test: ATG_FoxA2_CIS: Attagene CIS-FACTORIAL HepG2 Assay for human Forkhead box A2 (FOXA2) (AID 2282942); settings: HepG2 cis-reporter transcription factor activity, 24 h; actives raise or lower the signal
# Hepatocyte nuclear factor 3-beta (Homo sapiens), sequence (Q9Y261 whole entry, looked up): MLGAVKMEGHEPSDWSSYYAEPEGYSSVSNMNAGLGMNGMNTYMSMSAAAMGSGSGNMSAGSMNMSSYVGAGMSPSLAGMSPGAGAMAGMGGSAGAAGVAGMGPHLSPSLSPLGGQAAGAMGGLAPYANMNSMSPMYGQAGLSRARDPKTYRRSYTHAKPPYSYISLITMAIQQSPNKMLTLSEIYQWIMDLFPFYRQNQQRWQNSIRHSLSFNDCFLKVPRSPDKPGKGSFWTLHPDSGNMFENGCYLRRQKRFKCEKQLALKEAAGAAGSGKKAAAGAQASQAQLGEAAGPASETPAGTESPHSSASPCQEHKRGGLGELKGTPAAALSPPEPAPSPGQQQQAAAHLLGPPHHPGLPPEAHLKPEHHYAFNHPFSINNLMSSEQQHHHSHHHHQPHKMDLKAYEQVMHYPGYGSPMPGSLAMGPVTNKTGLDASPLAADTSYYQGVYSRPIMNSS
# Outline: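 In transiently transfected human HepG2 cells, promoter-driven reporter mRNA levels after 24 h chemical exposure are determined via RT-PCR with capillary electrophoresis. DMSO serves as baseline for bidirectional fitting.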
# [16] = ATG_FoxO_CIS: Attagene CIS-FACTORIAL HepG2 Assay for human Forkhead box O (FoxO) (AID 2282943); settings: HepG2 Attagene cis-reporter, FoxO element, mRNA; actives raise or lower the signal
# Outline: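 Read-out: fluorescence of 6-FAM-labelled reporter cDNA fragments resolved by capillary electrophoresis. Transiently transfected HepG2 cells were dosed for 24 h; activity fitted in both directions relative to DMSO controls.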
# [17] = ATG_GATA_CIS: Attagene CIS-FACTORIAL HepG2 Assay for human GATA Binding Protein (AID 2282944); settings: HepG2 GATA cis-element reporter, Attagene multiplex mRNA; actives raise or lower the signal
# Outline: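 Transfected cis-reporter HepG2 cells were treated with chemicals for 24 hours. Total RNA was then converted to cDNA, amplified with reporter-specific primers and analysed by fluorescent capillary electrophoresis, using DMSO-treated wells as baseline.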
# [18] = ATG_GLI_CIS: Attagene CIS-FACTORIAL HepG2 Assay for human Zinc Finger Protein GLI1 (AID 2282945); settings: HepG2, Attagene cis-factorial reporter mRNA, GLI element; actives raise or lower the signal
# Outline: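 Transiently transfected HepG2 cells report endogenous transcription factor activity via cis-element-driven reporter units. After 24 h compound exposure, reporter mRNA was measured by RT-PCR with capillary electrophoresis; bidirectional fitting against DMSO baseline.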
# [19] = ATG_ERE_CIS: Attagene CIS-FACTORIAL HepG2 Assay for Estrogen Response Element (ERE) (AID 2282940); settings: HepG2 ERE cis-reporter, Attagene RNA transcript; actives raise or lower the signal
# Outline: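 Human liver cells (HepG2) bearing transiently transfected, promoter-regulated reporter units were exposed 24 h. Reporter mRNA induction was detected by capillary electrophoresis of labelled RT-PCR products and fitted bidirectionally to DMSO.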
smiles,measurement,setting,value
CC(C)[C@@H]1CC[C@@H](C)CC1=O,outcome,[1],inactive
same,outcome,[2],inactive
same,outcome,[3],inactive
same,outcome,[4],inactive
same,outcome,[5],inactive
same,outcome,[6],inactive
same,outcome,[7],inactive
same,outcome,[8],inactive
same,outcome,[9],inactive
same,outcome,[10],inactive
same,outcome,[11],inactive
same,outcome,[12],inactive
same,outcome,[13],inactive
same,outcome,[14],inactive
same,outcome,[15],inactive
same,outcome,[16],inactive
same,outcome,[17],inactive
same,outcome,[18],inactive
COC(=O)C1=C(C)NC(C)=C(C(=O)OCCN(C)Cc2ccccc2)C1c1cccc([N+](=O)[O-])c1 (stereo unspecified),outcome,[1],inactive
same,AC50,[2],15.5 µM (active)
same,outcome,[3],inactive
same,AC50,[4],8.22 µM (active)
same,outcome,[5],inactive
same,outcome,[6],inactive
same,AC50,[7],26.5 µM (active)
same,AC50,[8],17.9 µM (active)
same,AC50,[9],25 µM (active)
same,AC50,[10],19.4 µM (active)
same,outcome,[11],inactive
same,outcome,[12],inactive
same,outcome,[13],inactive
same,outcome,[19],inactive
same,outcome,[14],inactive
same,outcome,[15],inactive
same,outcome,[16],inactive
same,outcome,[17],inactive
same,AC50,[18],99.5 µM (active)
OC[C@H]1O[C@H](O[C@]2(CCl)O[C@H](CCl)[C@@H](O)[C@@H]2O)[C@H](O)[C@@H](O)[C@H]1Cl,outcome,[1],inactive
same,outcome,[2],inactive
same,outcome,[3],inactive
same,outcome,[4],inactive
same,outcome,[5],inactive
same,outcome,[6],inactive
same,outcome,[7],inactive
same,outcome,[8],inactive
same,outcome,[9],inactive
same,outcome,[10],inactive
same,outcome,[11],inactive
same,outcome,[12],inactive
same,outcome,[13],inactive
same,outcome,[14],inactive
same,outcome,[15],inactive
same,outcome,[16],inactive
same,outcome,[17],inactive
same,outcome,[18],inactive
COC(C(=O)O)c1ccccc1 (stereo unspecified),outcome,[1],inactive
same,outcome,[2],inactive
same,outcome,[3],inactive
same,outcome,[4],inactive
same,outcome,[5],inactive
same,outcome,[6],inactive
same,outcome,[7],inactive
same,outcome,[8],inactive
same,outcome,[9],inactive
same,outcome,[10],inactive
same,outcome,[11],inactive
same,outcome,[12],inactive
same,outcome,[13],inactive
same,outcome,[14],inactive
same,outcome,[15],inactive
same,outcome,[16],inactive
same,outcome,[17],inactive
same,outcome,[18],inactive
CNCCO,outcome,[1],inactive
same,outcome,[2],inactive
same,outcome,[3],inactive
same,outcome,[4],inactive
same,outcome,[5],inactive
same,outcome,[6],inactive
same,outcome,[7],inactive
same,outcome,[8],inactive
same,outcome,[9],inactive
same,outcome,[10],inactive
same,outcome,[11],inactive
same,outcome,[12],inactive
same,outcome,[13],inactive
same,outcome,[14],inactive
same,outcome,[15],inactive
same,outcome,[16],inactive
same,outcome,[17],inactive
same,outcome,[18],inactive
NNc1nc(-c2ccc(N)cc2)cs1,outcome,[1],inactive
same,outcome,[2],inactive
same,outcome,[3],inactive
same,outcome,[4],inactive
same,outcome,[5],inactive
same,outcome,[6],inactive
same,outcome,[7],inactive
same,outcome,[8],inactive
same,outcome,[9],inactive
same,outcome,[10],inactive
same,outcome,[11],inactive
same,outcome,[12],inactive
same,outcome,[13],inactive
same,outcome,[14],inactive
same,outcome,[15],inactive
same,outcome,[16],inactive
same,outcome,[17],inactive
same,outcome,[18],inactive
O=[N+]([O-])c1ccc(Nc2ccc(Nc3ccccc3)c(S(=O)(=O)O)c2)c([N+](=O)[O-])c1,outcome,[1],inactive
same,outcome,[2],inactive
same,outcome,[3],inactive
same,AC50,[4],100 µM (active)
same,AC50,[5],31.9 µM (active)
same,AC50,[6],147 µM (active)
same,outcome,[7],inactive
same,outcome,[8],inactive
same,outcome,[9],inactive
same,outcome,[10],inactive
same,outcome,[11],inactive
same,AC50,[12],100 µM (active)
same,outcome,[13],inactive
same,outcome,[14],inactive
same,outcome,[15],inactive
same,outcome,[16],inactive
same,outcome,[17],inactive
same,outcome,[18],inactive
O=C(O)c1cccc(C(F)(F)F)c1,outcome,[1],inactive
same,outcome,[2],inactive
same,outcome,[3],inactive
same,outcome,[4],inactive
same,outcome,[5],inactive
same,outcome,[6],inactive
same,outcome,[7],inactive
same,outcome,[8],inactive
same,outcome,[9],inactive
same,outcome,[10],inactive
same,outcome,[11],inactive
same,outcome,[12],inactive
same,outcome,[13],inactive
same,outcome,[19],inactive
same,outcome,[14],inactive
same,outcome,[15],inactive
same,outcome,[16],inactive
same,outcome,[17],inactive
same,outcome,[18],inactive
